Assay outcomes (PubChem)
GLA inh pH 4.5: alpha-galactosidase A (human) inhibition, pH 4.5 | P06280 | purified enzyme, 4-MU-alpha-Gal fluorescence, pH 4.5 | activity change, negative = inhibition, % at 105 µM | 230,000 tested, under 10 active | AID 1467;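 note: 0% = full activity with enzyme and -100% = basal without enzyme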
Target sequence (P06280 whole entry, looked up): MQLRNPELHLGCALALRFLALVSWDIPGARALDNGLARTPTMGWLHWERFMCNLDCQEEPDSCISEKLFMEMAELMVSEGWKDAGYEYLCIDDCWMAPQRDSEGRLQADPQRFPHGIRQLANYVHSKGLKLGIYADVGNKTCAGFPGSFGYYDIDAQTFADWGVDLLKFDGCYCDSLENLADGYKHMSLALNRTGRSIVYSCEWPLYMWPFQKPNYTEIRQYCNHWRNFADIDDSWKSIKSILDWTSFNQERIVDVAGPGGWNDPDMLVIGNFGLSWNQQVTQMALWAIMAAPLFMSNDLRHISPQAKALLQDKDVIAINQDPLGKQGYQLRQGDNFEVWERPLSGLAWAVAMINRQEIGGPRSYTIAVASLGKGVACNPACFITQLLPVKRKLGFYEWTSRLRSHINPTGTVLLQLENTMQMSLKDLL
ALDH1A1 block: ALDH1A1 (human) enzyme inhibition | P00352 | Purified ALDH1A1, NADH fluorescence, propionaldehyde substrate | Potency, µM (titrated, usually from 75.3 µM), for the others: at the highest dose activity, negative = inhibition, usual class: inhibitors | 220,000 compounds, 7.3% hits | AID 1030; active = well fitted inhibition curve with a large enough effect, not every such curve was filed as active; inconclusive = small, poorly fitted or top-dose-only effect, or another doubt; inactive = no such curve, though single readings can be large or run the other way;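 note: potency is the fitted concentration of half-maximal effect; plate controls were no enzyme wells and a reference inhibitor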
ALOX12 inhib: 12-hLO (ALOX12) enzyme inhibition; AID 1452; Potency, µM (highest dose often 57.1 µM), without a hit: at the highest dose activity change, negative = inhibition, most hits filed as inhibitors; purified 12-hLO, xylenol orange hydroperoxide absorbance; 150,000 compounds, 0.12% hits; note: potency is the fitted concentration of half-maximal effect; nearly all actives have a fitted effect of over 55% in size
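Xylenol orange chromogenic assay: hydroperoxide from 12hLO oxidises Fe(II), giving red-shifted Fe(III)-XO absorbance. Conditions: 150 nM enzyme, 40 uM arachidonic acid, 25 mM Hepes pH 7.0, 0.01% Triton X-100, 30 min, room temperature.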
HPGD block: HPGD (human) dehydrogenase inhibition | P15428 | purified HPGD, NADH fluorescence kinetic, PGE2 substrate | Potency, µM, inactives show at the top dose activity change, negative = inhibition, usual class: inhibitors | 150,000 compounds, 4.3% hits | AID 894; active = well fitted inhibition curve with a large enough effect, not every such curve was filed as active; inconclusive = small, poorly fitted or top-dose-only effect, or another doubt; inactive = no such curve, though single readings can be large or run the other way; note: potency is the fitted concentration of half-maximal effect
Target sequence (P15428 whole entry, looked up): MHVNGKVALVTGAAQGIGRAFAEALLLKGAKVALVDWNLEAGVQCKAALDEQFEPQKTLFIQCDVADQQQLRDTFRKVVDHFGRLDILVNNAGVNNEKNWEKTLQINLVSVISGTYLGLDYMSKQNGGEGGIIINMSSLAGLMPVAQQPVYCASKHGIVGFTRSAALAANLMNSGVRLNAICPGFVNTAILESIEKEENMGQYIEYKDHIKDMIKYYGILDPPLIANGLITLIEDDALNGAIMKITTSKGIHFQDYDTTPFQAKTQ
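20 nM HPGD preincubated 15 min at room temperature with compound in 50 mM Tris-HCl pH 8, 0.01% Tween 20. Started with 1 mM NAD+ and 30 uM prostaglandin E2; NADH fluorescence (360/450 nm) read 5 times over 30-s intervals, last minus first.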
aGal spleen mod: alpha-galactosidase A (human) modulation; human spleen homogenate, 4MU-alpha-Gal fluorescence, 40 min; Potency, µM (top dose mostly 80 µM), for the others: at the highest dose activity change, negative = inhibition, actives largely listed as inhibitors; 240,000 compounds, 0.008% hits;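 note: potency is the fitted concentration of half-maximal effect; 0% = enzyme with vehicle and -100% = no enzyme basal signal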
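Fluorogenic readout (Ex 365/Em 440 nm) of 4-methylumbelliferone released from 1 mM 4-MU-alpha-galactoside by spleen homogenate, 40 min at 37C, pH 5.0. Data normalized to no-enzyme and enzyme controls; Hill-equation AC50 from compound titrations.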
PNC inhibitor: perinucleolar compartment assembly inhibition | activity change (PNC), negative = inhibition, % at 10 µM | 140,000 compounds, 3.1% hits | PC3M PTB-GFP, PNC prevalence imaging, 16 h; stronger effect = lower value;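 active = readout at or below -70, meaning at least 70% loss of cells showing the perinucleolar compartment, a nuclear body marking cancer cells; inconclusive = readout between -30 and a set limit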;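 note: plate controls were DMSO wells for no effect and camptothecin positive control wells for full effect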
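Compounds are pinned in duplicate onto adhered PC3M cells stably expressing GFP-tagged PTB and incubated 16 h at 37 C. Cells are then fixed, nuclei stained with Hoechst, and PNC-positive cells counted.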
An asterisk follows results filed as active; [ ] = another dose, or the depositor's remark. Sampled rows, rich in hits. Any-hit rate of the full collection: about 10%. Unless noted, calls come from the whole dose curve; as a rule, active = well fitted curve in the direction sought with a large enough effect; inconclusive = small, poorly fitted or top-dose-only effect, or another doubt; inactive = no such curve, though single readings can be large; an effect the other way counts as inactive or inconclusive. Unless noted, % is set by controls: 0 for no effect and ±100 for the full control effect.

What do the screens show for `O=S(=O)(c1ccc(Cl)c(NC(=S)Nc2ccccc2N2CCOCC2)c1)N1CCOCC1`?
GLA inh pH 4.5: -3.4; ALDH1A1 block: 20µM*; ALOX12 inhib: -3.2%; HPGD block: -7.6%; aGal spleen mod: -16.9%; PNC inhibitor: inconclusive

What do the screens show for `CCSc1nnc(NC(=O)C(C(F)(F)F)C(F)(F)F)s1`?
GLA inh pH 4.5: 4.9; ALDH1A1 block: 17.8µM*; ALOX12 inhib: -3.6%; HPGD block: 3.55µM*; aGal spleen mod: 1.8%; PNC inhibitor: 5.9

Results for COc1ccc(CCn2cc(C#N)c(=O)[nH]c2=O)cc1OC ?
GLA inh pH 4.5: -0.9; ALDH1A1 block: 2.4%; aGal spleen mod: -0.1%

How did c1ccc(-c2cnn3c(-c4ccccc4)c(-c4ccccc4)nc3n2)cc1 do in these assays?
GLA inh pH 4.5: 1.4; ALDH1A1 block: -2.0%; ALOX12 inhib: -5.8%; HPGD block: 20µM*; aGal spleen mod: -3.8%; PNC inhibitor: 23.3

How did O=[N+]([O-])c1ccc(N2CCN(C(=S)NC3CCCCC3)CC2)cc1 do in these assays?
GLA inh pH 4.5: -0.3; ALDH1A1 block: 5.01µM*; ALOX12 inhib: inconclusive; HPGD block: -21.2%; aGal spleen mod: 1.7%; PNC inhibitor: -9.7

How did O=C(Oc1ccnc2cc(Cl)ccc12)N1CCCCCC1 do in these assays?
GLA inh pH 4.5: 2.8; ALDH1A1 block: 5.01µM*; ALOX12 inhib: -7.6%; HPGD block: 31.6µM*; aGal spleen mod: inconclusive; PNC inhibitor: inconclusive

How did COc1cc(OC)cc(-c2nc3ccccc3c(=O)n2OC(=O)c2ccc(Br)cc2)c1 do in these assays?
GLA inh pH 4.5: -11.5; ALDH1A1 block: -4.4%; ALOX12 inhib: -15.4%; HPGD block: -16.2%; aGal spleen mod: -3.7%; PNC inhibitor: -116.4*

What do the screens show for `O=C1c2ccccc2C(=O)c2c(NC3CCCCC3)ccc(Nc3ccc(S(=O)(=O)O)cc3)c21`?
ALDH1A1 block: 2.3%[13.5 µM]; ALOX12 inhib: -12.8%[11.4 µM]; HPGD block: -17.1%

Results for COc1ccccc1N1CCN(S(=O)(=O)c2c(C)[nH]c(=O)[nH]c2=O)CC1 ?
GLA inh pH 4.5: -1.7; ALDH1A1 block: 5.2%; aGal spleen mod: 5.4%

How did Cc1cc2nc(CCN(Cc3cccnc3)C(=S)Nc3ccccc3)[nH]c2cc1C do in these assays?
GLA inh pH 4.5: -4.1; ALDH1A1 block: inconclusive; ALOX12 inhib: -1.5%; HPGD block: -1.2%; aGal spleen mod: -5.1%; PNC inhibitor: -86.4*

What do the screens show for `c1ccc(CSc2nnc(-c3cccs3)o2)cc1`?
GLA inh pH 4.5: 0.3; ALDH1A1 block: -5.4%; ALOX12 inhib: 0.4%; HPGD block: 20µM*; aGal spleen mod: 3.8%; PNC inhibitor: 18.0

How did CCCCC/C=C\C/C=C\C/C=C\C/C=C\CCCCCC(N)=O do in these assays?
GLA inh pH 4.5: -7.5; ALDH1A1 block: -1.8%; ALOX12 inhib: 1.8%; HPGD block: -5.7%; aGal spleen mod: -4.9%

How did O=C(O)CC1(C(=O)O)CCCCC1 do in these assays?
ALDH1A1 block: 1.3%[13.5 µM]; ALOX12 inhib: 1.6%[11.4 µM]; HPGD block: -12.6%

Results for O=C(COC(=O)c1ccc2ccccc2c1)Nc1ncc(C(F)(F)F)cc1Cl ?
GLA inh pH 4.5: 4.1; ALDH1A1 block: -13.6%; ALOX12 inhib: -7.0%; HPGD block: -33.1%; aGal spleen mod: -8.6%; PNC inhibitor: 4.5

How did COc1cc(OC)cc(C(=O)OCc2ccc([N+](=O)[O-])cc2)c1 do in these assays?
GLA inh pH 4.5: 0.1; ALDH1A1 block: 11.8%; aGal spleen mod: -4.6%

Results for [N-]=[N+]=Nc1ccc(C(=O)CSC[C@H](NC(=O)CC[C@H](N)C(=O)O)C(=O)NCC(=O)O)cc1 ?
GLA inh pH 4.5: -3.7; ALDH1A1 block: 7.4%; HPGD block: -7.3%; aGal spleen mod: 11.0%

How did C#C[C@@]1(O)CC[C@@H]2[C@@H]3CCC4=CC(=O)CC[C@@H]4[C@H]3CC[C@]21CC do in these assays?
GLA inh pH 4.5: 3.0; ALDH1A1 block: -9.0%[20.9 µM]; ALOX12 inhib: -3.4%[25.6 µM]; HPGD block: 3.8%; aGal spleen mod: -0.8%[29.1 µM]

Results for Oc1ccc(CN2CCCCC2)c2cccnc12 ?
GLA inh pH 4.5: 2.5; ALDH1A1 block: inconclusive; ALOX12 inhib: inconclusive; HPGD block: 0.6%; aGal spleen mod: -0.8%; PNC inhibitor: -23.9

What do the screens show for `ClC(Cl)Cl`?
ALDH1A1 block: -13.9%; ALOX12 inhib: 1.3%; HPGD block: -5.4%; aGal spleen mod: -10.0%

How did O=[N+]([O-])c1ccccc1-c1ccc(C(=S)N2CCCC2)o1 do in these assays?
GLA inh pH 4.5: 2.0; ALDH1A1 block: 2.24µM*; aGal spleen mod: 12.8%

What do the screens show for `Cc1sc2nc(SC3CCOC3=O)n(Cc3ccccc3)c(=O)c2c1C` (stereo not given)?
GLA inh pH 4.5: -19.3; ALDH1A1 block: 15.8µM*; aGal spleen mod: 2.1%

How did CCOC(=O)C1CCCN(c2cc(NCCCO)c([N+](=O)[O-])c3nonc23)C1 (stereo not given) do in these assays?
GLA inh pH 4.5: -6.6; ALDH1A1 block: inconclusive; ALOX12 inhib: -3.5%; HPGD block: 12.6µM*; aGal spleen mod: 0.0%; PNC inhibitor: inconclusive

Results for O=c1c(O)cc(C2Oc3cc(O)cc(O)c3CC2O)cc2c(C3Oc4cc(O)cc(O)c4CC3O)cc(O)c(O)c12 (stereo not given) ?
GLA inh pH 4.5: 0.7; ALDH1A1 block: -15.2%; ALOX12 inhib: -9.6%; HPGD block: 12.6µM*; aGal spleen mod: 0.9%

How did Cc1csc(NC(=O)CCCSc2nc3ccccc3s2)n1 do in these assays?
GLA inh pH 4.5: inconclusive; ALDH1A1 block: 10µM*; ALOX12 inhib: inconclusive; HPGD block: 14.1µM*; aGal spleen mod: 30.0%; PNC inhibitor: -5.1

Results for O=C1OCCC1Sc1nc2cc(Cl)ccc2n1Cc1ccccc1 (stereo not given) ?
GLA inh pH 4.5: -8.7; ALDH1A1 block: 25.1µM*; ALOX12 inhib: -22.5%; HPGD block: -20.7%; aGal spleen mod: -5.9%; PNC inhibitor: -23.1

How did CCOC(=O)CSc1nc(-c2ccccc2)nc2c1oc1ccccc12 do in these assays?
GLA inh pH 4.5: -2.9; ALDH1A1 block: -1.0%; ALOX12 inhib: 4.7%; HPGD block: -8.3%; aGal spleen mod: -1.1%; PNC inhibitor: 7.0

How did O=C(C1CC(c2ccccc2O)=NO1)N1CCCCC1 (stereo not given) do in these assays?
GLA inh pH 4.5: 0.8; ALDH1A1 block: inconclusive; ALOX12 inhib: -3.6%; HPGD block: 7.94µM*; aGal spleen mod: 2.5%; PNC inhibitor: inconclusive
